GBA activity: human lysosomal glucosylceramidase modulation; 48,000 tested, 1.1% active; purified enzyme, resorufin glucoside fluorescence (screen aimed at inhibitors), 20 min; Potency, µM; P04062; in the data active = potency below about 15 µM; inconclusive = mostly about 16 µM to 33 µM;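 also: the screen sought inhibitors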
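Normal human glucocerebrosidase (0.2 nM final) was assayed with resorufin β-D-glucopyranoside (30 uM final) in 50mM citric acid/KH2PO4, 10mM sodium taurocholate, 0.01% tween-20, pH 5.9. Compounds were titrated; fluorescence (Ex 548, Em 600) read after 20 min at RT.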
Bst PK mod: pyruvate kinase (B. stearothermophilus) modulation; purified pyruvate kinase, luminescence ATP production; ribose 5-phosphate activator present at AC10; Potency, µM; 51,000 tested, 1.2% active; AID 361; in the data active = potency below about 11 µM; inconclusive = mostly about 12 µM to 25 µM;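 the screen sought inhibitors and activators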;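 also: scaled between full activation by ribose 5 phosphate and full inhibition by luteolin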
FLuc inh: blocks Photinus pyralis firefly luciferase activity. P08659. purified firefly luciferase, luminescence, 8 min. Potency, µM (titrated, usually from 57.1 µM), inactives show top-dose activity change, negative = inhibition, hits mostly inhibitors. 72,000 tested, 2.2% active. AID 411; also: % is scaled to controls: 0 for no effect and ±100 for the full control effect; nearly all actives have a fitted effect of over 40% in size
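Titration-based qHTS; buffer 50 mM imidazole pH 7.2, 50 mM KCl, 7 mM MgCl2, 10 uM ATP, 0.01% Tween 20, 0.05% BSA; luciferase/luciferin detector mix added after compound; 8 min, ambient; luminescence.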
Casp7 inh: blocks human caspase-7 allosterically or competitively. recombinant caspase-7, Ac-DEVD-AFC fluorescence rate. Potency, µM (highest dose often 57.5 µM), inactives show at the highest dose activity change, negative = inhibition, hits mostly inhibitors. 75,000 tested, 0.02% active; active = well fitted inhibition curve with a large enough effect in the main read-out, with a control signal flat, not every such curve was filed as active; inconclusive = small, poorly fitted or top-dose-only effect, or a change in a side signal; also: % of control where 0% means no effect
Target sequence (P55210 24-198 limits assumed): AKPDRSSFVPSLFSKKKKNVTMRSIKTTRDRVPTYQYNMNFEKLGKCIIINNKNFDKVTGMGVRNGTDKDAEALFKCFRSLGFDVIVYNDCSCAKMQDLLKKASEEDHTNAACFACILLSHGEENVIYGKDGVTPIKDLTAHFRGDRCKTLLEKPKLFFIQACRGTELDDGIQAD
Target sequence (P55210 207-303 limits assumed): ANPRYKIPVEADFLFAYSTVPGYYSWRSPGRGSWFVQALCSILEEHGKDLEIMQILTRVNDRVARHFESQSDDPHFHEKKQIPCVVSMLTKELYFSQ
Caspase-1 inhib: blocks human caspase-1 allosterically or competitively; P29466; Caspase-1 enzyme, Ac-WEHD-AFC fluorogenic rate; Potency, µM (titrated, usually from 57.5 µM), for the others: at the highest dose activity change, negative = inhibition, most hits filed as inhibitors; 75,000 tested, 0.03% active; AID 900;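 also: plate controls were vehicle for no effect and no substrate for full effect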
Target sequence (P29466 120-297 limits assumed): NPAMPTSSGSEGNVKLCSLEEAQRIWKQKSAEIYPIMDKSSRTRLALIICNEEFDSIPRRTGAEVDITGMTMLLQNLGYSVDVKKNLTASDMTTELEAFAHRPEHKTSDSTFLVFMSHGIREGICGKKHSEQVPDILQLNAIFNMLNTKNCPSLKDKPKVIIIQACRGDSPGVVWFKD
Target sequence (P29466 317-404 limits assumed): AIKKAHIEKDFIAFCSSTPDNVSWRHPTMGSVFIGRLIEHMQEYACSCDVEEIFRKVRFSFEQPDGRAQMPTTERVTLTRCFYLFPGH
An asterisk follows results filed as active; i = inactive; ? = inconclusive; · = not tested or not shown; ! = not confirmed by another sample; [ ] = remark or other dose. In the library only some 3.1% were active in any assay of this set; here they are far more common. Unless noted, calls follow the shape of the dose curve; as a rule, active = well fitted inhibition curve with a large enough effect; inconclusive = small, poorly fitted or top-dose-only effect; inactive = flat fitted curve, though single readings scatter. Potency is read from the fitted curve at half-maximal effect.

SMILES	GBA activity	Bst PK mod	FLuc inh	Casp7 inh	Caspase-1 inhib
Cc1noc(C)c1-c1nc(NCc2ccccc2)c2ccccc2n1	·	·	-1.0%[2.29 µM]	-8.2%	-4.1%
CCc1ccc2[nH]c(=O)c(CN(CCCN3CCOCC3)C(=O)Nc3ccc(Cl)cc3)cc2c1	i	6.62*	-0.6%	-0.4%	-1.3%
CCn1c2ccccc2c2cc(NC(=O)C3CCN(S(=O)(=O)c4cccs4)CC3)ccc21	2.78*	>57	0.7%	-1.2%	1.8%
C[C@@H]1C(=O)O[C@H]2[C@@H](O)[C@@]34[C@H]5C[C@H](C(C)(C)C)[C@@]36[C@H](OC(=O)[C@@H]6O)O[C@@]4(C(=O)O5)[C@@]12O	·	·	-0.3%[11.4 µM]	·	·
Oc1ccccc1-c1cc(-c2ccccc2Cl)[nH]n1	>76.9	?	12.6µM*	-6.9%	-2.7%
CCC[C@@H]1O[C@@H]2C[C@@H]3[C@@H]4CCC5=CC(=O)C=C[C@@]5(C)[C@H]4[C@H](O)C[C@@]3(C)[C@@]2(C(=O)CO)O1	·	·	-4.1%	·	·
C[N+](C)(C)c1nc(N)nc2c1ncn2[C@H]1O[C@@H](CO)[C@@H](O)[C@H]1O	·	·	1.8%[11.4 µM]	-3.2%[11.5 µM]	-3.4%[11.5 µM]
CCN1/C(=C/C(=O)c2ccco2)Sc2ccccc21	>76.9	i	25.1µM*	-26.3%	?
Cc1cc2ncn(CC(=O)O)c2cc1C	·	·	-0.1%[11.4 µM]	-0.8%[11.5 µM]	-1.5%[11.5 µM]
Cc1ccc2c(c1)cc(CN(Cc1ccco1)S(=O)(=O)c1ccccc1)c1nnnn12	>76.9	>57	0.8%	-4.8%	-2.4%
C=CCSc1nncn1/N=C/c1ccc(OC)cc1	>76.9	i	25.1µM*	-4.0%	1.2%
O=C(Nc1ccc2c(c1)nc1n2CCOC1)c1ccco1	?	?	15.8µM*	-1.8%	0.5%
C[N+]1(C)CCO[C@](O)(c2ccccc2)C1	·	·	3.3%[11.4 µM]	0.0%[11.5 µM]	-1.6%[11.5 µM]
c1cc(-c2nc3cc(Cc4ccc5oc(-c6ccncc6)nc5c4)ccc3o2)ccn1	>76.9	>57	-2.4%	0.5%	-1.1%
Cc1ccc(-c2cc(C(=O)NCC3CCCO3)no2)cc1 (centres undefined)	>76.9	i	12.6µM*	0.2%	-0.9%
CC(=O)N1CCN(c2ccc(NC(=O)c3ccc4c(c3)OCCO4)cc2)CC1	?	>57	-14.8%	-3.0%	0.7%
CN(c1cccc(NC(=O)COc2ccccc2)c1)S(C)(=O)=O	>76.9	>57	?	0.1%	0.3%
O=C(CN1C(=O)c2cccc3cccc1c23)Nc1cccnc1	>76.9	10.4*	1.4%	?	·
Cn1c(-c2ccc(Br)o2)nc2ccccc21	>76.9	?	7.94µM*	-3.1%	-1.0%
CN(C)CCC(=O)[C@@]1(O)CC[C@H]2[C@H]3CC=C4C[C@@H](O)CC[C@]4(C)[C@H]3CC[C@]21C	·	·	4.1%[11.4 µM]	-3.5%[11.5 µM]	0.0%[11.5 µM]
Cc1ccc(CNc2ccc3c(c2)ncn3C)cc1	?	>57	-16.3%	1.1%	-0.4%
Cn1c(-c2ccc(Br)o2)nc2cc(Br)ccc21	>76.9	·	6.31µM*	-3.4%	-3.8%
Cn1c(=N)n(CC(=O)C(C)(C)C)c2ccccc21	13.1*	>57	-1.8%	-0.1%	1.8%
CCC(=O)Nc1cc(C)c(NC(=O)c2ccco2)cn1	>76.9	>57	0.9%	3.8%	0.7%
CC(=O)[C@@H](C)CCO[C@@]1(C)OCC[C@@H]1C	·	·	-1.8%[11.4 µM]	0.9%[11.5 µM]	1.0%[11.5 µM]
SMILES	GBA activity	Bst PK mod	FLuc inh	Casp7 inh	Caspase-1 inhib
COc1ccc(-n2nc(C(=O)NCC(=O)N3CCN(c4ccccn4)CC3)c3ccccc3c2=O)cc1	>76.9	8.23*	3.16µM*	-1.2%	-4.3%
C=C1CC[C@@H]2[C@](C)(CC[C@@H](O)[C@]2(C)CO)[C@@H]1C/C=C1/C(=O)OC[C@H]1O	·	·	0.0%[11.4 µM]	·	·
COc1ccccc1NC(=O)c1ccccc1-c1nc(-c2ccccc2OC)no1	>76.9	·	15.8µM*	-2.1%	-1.3%
CN1CCN(c2ccc(NC(=O)c3ccc4c(c3)OCO4)cc2)CC1	>76.9	·	25.1µM*	-0.5%	-3.4%
CCCCCCCCCCCCCCCCCC(=O)NC[C@@H](COP(=O)([O-])OCC[N+](C)(C)C)OCC	·	·	-7.3%	1.2%	1.2%
O=C(c1cc(-c2ccccc2)nc2ccccc12)N1CCN(c2ccccn2)CC1	>76.9	·	20µM*	-0.1%	-2.0%
O=C1c2ccccc2NC(c2ccc3c(c2)OCCO3)N1c1ccc2c(c1)OCCO2 (centres undefined)	>76.9	·	20µM*	-6.2%	-3.0%
CCn1c(SCC(=O)OC(C)C)nnc1-c1cccc(Cl)c1	>76.9	>57	4.6%	0.3%	0.0%
COc1ccc(C(=O)NCCn2ccc3ccccc32)cc1OC	·	·	10µM*	-1.9%	-3.5%
COc1nc(-c2ccc(Cl)cc2)ccc1-c1noc(-c2ccco2)n1	>76.9	>57	0.2%	-0.3%	-3.7%
Cn1c(=O)c2c(nc(C(=N)SCC(=O)O)n2C)n(C)c1=O	·	·	0.9%[11.4 µM]	?	·
O=C(O)C/C(=C\c1ccccc1)C(=O)O	·	·	1.7%[11.4 µM]	0.2%[11.5 µM]	3.0%[11.5 µM]
NC(=O)c1ccc(-c2ncc(-c3ccccc3)o2)cc1	>76.9	3.95*	12.6µM*	-0.9%	2.6%
Nc1ccc2oc(-c3cc(Br)ccc3Cl)nc2c1	·	·	-5.4%[25.5 µM]	·	·
COc1cc(C(=O)N2CCN(C(=O)COc3ccc4ccccc4c3)CC2)cc(OC)c1OC	·	·	7.94µM*	-1.8%	-0.5%
N#C/C(=C\c1ccc(O)c(O)c1)C(=O)Nc1ccccc1	·	·	25.1µM*!	-2.3%	-5.0%
O=C(Nc1cccc(C(F)(F)F)c1)c1cc(-c2cccs2)on1	4.85*	>57	-9.9%	0.8%	-0.2%
C=C(C#N)C(=O)OCC	·	·	·	0.9%	2.2%
Cc1ccccc1NC(=O)c1ccccc1O	?	>57	-5.3%	0.9%	-2.9%
COc1ccccc1C(=O)Nc1ccc(N2CCN(S(C)(=O)=O)CC2)cc1	>76.9	·	-22.6%	0.0%	-0.8%
Nc1nc(N2CCCCC2)nc2ccccc12	·	8.46*	-12.6%	1.3%	-3.9%
[N-]=[N+]=Nc1ccc(C(=O)CSC[C@@H](NC(=O)CC[C@@H](N)C(=O)O)C(=O)NCC(=O)O)cc1	·	·	0.0%	1.4%	2.3%
O=C(Nc1ccc2c(c1)nc1n2CCN(C2CCCCC2)C1)c1ccco1	i	>57	-6.2%	?	?
COc1ccc(Nc2cc(C(=O)NCCCN3CCN(C)CC3)c3ccccc3n2)cc1OC	>76.9	i	25.1µM*	-4.0%	0.2%
CCOC(=O)CCN1C(=O)[C@@H]2[C@H]3C(=CC[C@H]2C1=O)C(=O)[C@H]1O[C@H]1[C@H]3O	·	·	-2.3%[11.4 µM]	?	?
SMILES	GBA activity	Bst PK mod	FLuc inh	Casp7 inh	Caspase-1 inhib
CCCCN1C(=O)/C(=C2\SC(N3CCCCC3)=NC2=O)c2ccccc21	·	·	7.94µM*	1.6%	-4.4%
CCCn1cnc2cc(NCc3cccc(OC)c3O)ccc21	?	·	15.8µM*	-0.9%	-2.2%
CC(C)(C)n1cnc2cc(NS(=O)(=O)c3ccc(Br)cc3)ccc21	·	2.47*	-0.3%[25.5 µM]	·	·
CC1(C)CNC(=O)c2sc(N3CCCCC3)nc2C1	>76.9	>57	2µM*	-3.2%	0.3%
N#CC1=C(N)N(c2ccccc2)C2=C(C(=O)CCC2)C1c1ccsc1 (centres undefined)	14.9*	>57	-1.2%	-2.6%	-3.9%
O=C1C(C=Nc2ccccc2O)=C(O)c2ccccc21	>76.9	7.29*	7.94µM*	-1.0%	0.5%
NS(=O)(=O)c1cc2c(cc1Cl)=NC(CCC(=O)O)=NS=2(=O)O	·	·	2.6%[11.4 µM]	-0.6%[11.5 µM]	-1.2%[11.5 µM]
O=C(c1ccc(Cc2nc3ccccc3[nH]2)cc1)N1CCOCC1	·	·	·	-1.8%	-0.9%
COc1cc([C@@H]2Oc3cc([C@H]4Oc5cc(O)cc(O)c5C(=O)[C@H]4O)ccc3O[C@H]2CO)ccc1O	·	·	0.8%[11.4 µM]	-5.8%	-1.2%
c1cncc(-c2nc3cc(Cc4ccc5oc(-c6cccnc6)nc5c4)ccc3o2)c1	>76.9	>57	0.3%	1.7%	-3.6%
